From PubChem BioAssay
MCF10A rerep = A quantitative high throughput screen for small molecules that induce DNA re-replication in MCF 10a normal breast cells. 350,000 tested, 2.9% active. Potency, µM (series often up to 46.1 µM), inactives show at the top dose activity, positive = re-replication, most hits filed as activators. MCF 10A DNA re-replication, Hoechst nuclear intensity, 48 h; note: potency is the fitted concentration of half-maximal effect; % of control where 0% means no effect; nearly all actives have a fitted effect of over 50% in size
S-ASM inh = Inhibitors of Secretory Acid Sphingomyelinase (S-ASM): qHTS. Potency, µM (top dose mostly 57.5 µM), for inactives: top-dose activity change, negative = inhibition, usual class: inhibitors. AID 504937, 2011. 340,000 tested, 0.006% active. placental ASM, HMU-PC fluorogenic substrate, 60 min; note: potency is the fitted concentration of half-maximal effect
Target sequence (P17405 47-631 limits assumed): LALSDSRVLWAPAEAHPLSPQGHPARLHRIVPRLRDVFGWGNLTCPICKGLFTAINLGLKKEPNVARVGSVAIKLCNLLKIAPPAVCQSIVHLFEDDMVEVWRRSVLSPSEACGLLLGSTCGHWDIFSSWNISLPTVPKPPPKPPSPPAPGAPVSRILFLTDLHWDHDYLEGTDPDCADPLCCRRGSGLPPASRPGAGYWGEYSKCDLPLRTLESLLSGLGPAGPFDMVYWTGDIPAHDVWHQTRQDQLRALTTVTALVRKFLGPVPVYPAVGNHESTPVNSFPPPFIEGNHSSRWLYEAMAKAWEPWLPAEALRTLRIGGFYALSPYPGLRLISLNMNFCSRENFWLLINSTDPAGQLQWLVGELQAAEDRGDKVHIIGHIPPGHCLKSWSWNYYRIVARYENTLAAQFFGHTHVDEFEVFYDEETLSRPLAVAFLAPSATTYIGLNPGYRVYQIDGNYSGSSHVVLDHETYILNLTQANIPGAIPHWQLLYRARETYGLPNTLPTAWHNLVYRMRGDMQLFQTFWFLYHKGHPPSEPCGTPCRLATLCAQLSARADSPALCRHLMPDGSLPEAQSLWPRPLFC
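Steps: dispense placental human ASM, pin compound, wait 10 min at room temperature, add HMU-PC0 substrate at 9 uM final, incubate 60 min at 37 °C, add stop solution raising pH to 10, read fluorescence.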
SW480 rerep = A quantitative high throughput screen for small molecules that induce DNA re-replication in SW480 colon adenocarcinoma cells; Potency, µM (top dose mostly 46.1 µM), for inactives: at the top dose re-replication activation, usual class: activators; 340,000 tested, 1.8% active; SW480 DNA re-replication, Hoechst DNA content imaging, 48 h; note: potency is the fitted concentration of half-maximal effect; % of control where 0% means no effect; nearly all actives have a fitted effect of over 55% in size
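Treated cells incubate 48 hr (37 C, 5% CO2), are stained 40 min with Hoechst, and nuclear fluorescence is enumerated; a rise in nuclei with high DNA signal marks re-replication.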
KB-V1 cytotox = qHTS assay for MDR1-selective chemotherapeutics: Primary screen using the drug-selected MDR subline cells KB-V1; KB-V1 MDR cells viability, CellTiter-Glo, 72 h; Potency, µM (series often up to 46.1 µM), hits mostly cytotoxic; 400,000 tested, 3.4% active; AID 1347076, 2019; note: potency is the fitted concentration of half-maximal effect; % is set by controls: 0 for no effect and ±100 for the full control effect; nearly all actives have a fitted effect of over 60% in size
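Potencies derive from concentration-effect curves fitted to normalized luminescence (CellTiter-Glo) of KB-V1 cells treated for 72 h at 37 degrees C in phenol-red-free DMEM containing 10% FBS.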
Giardia kill = Small Molecules that selectively kill Giardia lamblia: qHTS; Giardia lamblia trophozoite viability; activity change, % at 7.66 µM, hits read low; 340,000 tested, 0.15% active; AID 540267, 2011; in the data active = activity change below about -80%; inconclusive = between about -30% and that limit;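 note: parasites exposed to compound for two days anaerobically before the ATP read; % is set by controls: 0 for no effect and ±100 for the full control effect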
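Luminescent ATP signal served as the viability read-out, measured 15-30 min after adding ATP detection reagent to trophozoites that had been incubated with compounds for 48 hrs at 37 deg C anaerobically at 100 cells/well.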
KB-3-1 tox = qHTS assay for MDR1-selective chemotherapeutics: Primary screen using the parental adenocarcinoma cell KB-3-1; 400,000 tested, 1.4% active; KB-3-1 viability, CellTiter-Glo ATP luminescence, 72 h; Potency, µM (doses to about 46.1 µM), actives largely listed as cytotoxic; AID 1347075, 2019; note: potency is the fitted concentration of half-maximal effect; % is set by controls: 0 for no effect and ±100 for the full control effect; nearly all actives have a fitted effect of over 60% in size
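KB-3-1 parental drug-naive adenocarcinoma cells in DMEM/10% FBS, incubated 72 h at 37 C with pin-transferred compounds across a concentration series. Viability by CellTiter-Glo luminescence; concentration-response curves fitted after normalization.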
Active calls of the source: *; ! = repeats disagree. A selection: hits, their analogues and other compounds. The true share with any hit is near 6.9%. Unless noted, calls come from the whole dose curve; as a rule, active = well fitted curve in the direction sought with a large enough effect; inconclusive = small, poorly fitted or top-dose-only effect, or another doubt; inactive = no such curve, though single readings can be large; an effect the other way counts as inactive or inconclusive.

What do the screens show for `CCc1ccc(NCc2cc3c(C)nn(-c4ccccc4)c3[nH]c2=O)cc1`?
MCF10A rerep: inconclusive; S-ASM inh: -14%; SW480 rerep: inconclusive; KB-V1 cytotox: 18µM*; Giardia kill: -14; KB-3-1 tox: inactive

How did Cn1cc(-c2cc3n(n2)CCC(=O)N3CCCC(=O)NCc2ccccc2Cl)c2ccccc21 do in these assays?
KB-V1 cytotox: inactive; KB-3-1 tox: inactive

How did CCOC(=O)C(O)C1CCc2c([nH]c3ccc(C)cc23)C1=O (configuration not stated) do in these assays?
MCF10A rerep: inconclusive; S-ASM inh: 13%; SW480 rerep: inconclusive; KB-V1 cytotox: 18µM*; Giardia kill: 30; KB-3-1 tox: inconclusive

How did O=C(O)c1ccc(/C=C(\c2nc3ccccc3[nH]2)c2nc3ccccc3s2)cc1 do in these assays?
MCF10A rerep: inconclusive; S-ASM inh: 9%; SW480 rerep: 12µM*; KB-V1 cytotox: inactive; Giardia kill: -22; KB-3-1 tox: inconclusive

What do the screens show for `CCn1c2ccccc2c2cnc(N=CN(C)C)c(C#N)c21`?
MCF10A rerep: 3%; S-ASM inh: 17%; SW480 rerep: 0%; KB-V1 cytotox: 7.3µM*; Giardia kill: -13; KB-3-1 tox: inactive

What do the screens show for `O=C(CS(=O)Cc1ccco1)NCC=CCOc1cc(CN2CCCCC2)ccn1` (configuration not stated)?
MCF10A rerep: 1%; SW480 rerep: 2%

Results for COc1ccc2nc(C)cc(N/N=C/c3ccc(F)cc3)c2c1 ?
MCF10A rerep: 23µM*; S-ASM inh: 64%; SW480 rerep: 16µM*; KB-V1 cytotox: inconclusive; Giardia kill: -81*; KB-3-1 tox: 26µM*

Results for O=C(O)CN1CCNCCN(CC(=O)O)CCNCC1 ?
MCF10A rerep: -9%; S-ASM inh: 2%; SW480 rerep: 2.9µM*; KB-V1 cytotox: inconclusive; Giardia kill: 14; KB-3-1 tox: inconclusive

What do the screens show for `Cc1cccc(N2CCN(C(=O)CCC(=O)NNc3nc4ccccc4c4nc(C)nn34)CC2C)c1` (configuration not stated)?
KB-V1 cytotox: inactive; KB-3-1 tox: inactive

How did CCOc1cc(C(=S)N2CCOCC2)ccc1OS(=O)(=O)c1ccc(C)cc1 do in these assays?
MCF10A rerep: 0%; S-ASM inh: -3%; SW480 rerep: 2%; KB-V1 cytotox: inactive; Giardia kill: 13; KB-3-1 tox: inactive

Results for O=C(COC(=O)/C=C/c1ccccc1)Nc1nnc(-c2ccccc2)o1 ?
MCF10A rerep: inconclusive; S-ASM inh: -3%; SW480 rerep: 5%; KB-V1 cytotox: inactive; Giardia kill: 5; KB-3-1 tox: inactive

Results for Cc1cc(C(=O)CSc2n[nH]c(N)n2)c(C)n1-c1ccccc1 ?
MCF10A rerep: inconclusive; S-ASM inh: 3%; SW480 rerep: 8%; KB-V1 cytotox: inactive; Giardia kill: 33; KB-3-1 tox: inactive

Results for CCOC(=O)N1CCN(C(c2ccnc3ccccc23)c2nnnn2-c2ccc3c(c2)OCCO3)CC1 (configuration not stated) ?
KB-V1 cytotox: 18µM*; KB-3-1 tox: inconclusive

What do the screens show for `Cc1ccc(S(=O)(=O)Nc2ccccc2CNc2ccc(Br)cn2)cc1`?
MCF10A rerep: inconclusive; S-ASM inh: -5%; SW480 rerep: inconclusive; KB-V1 cytotox: 5.8µM*; Giardia kill: 16; KB-3-1 tox: 23µM*

Results for O=[N+]([O-])c1ccc(N/N=C/c2cccc(O)c2O)cc1 ?
MCF10A rerep: 23µM*; S-ASM inh: -3%; SW480 rerep: inconclusive; KB-V1 cytotox: inactive; Giardia kill: -23; KB-3-1 tox: inconclusive

How did Cc1ccc(C)c(OCCn2cc(/C=C(/C#N)C(=O)NCC3CCCO3)c3ccccc32)c1 (configuration not stated) do in these assays?
MCF10A rerep: inconclusive; S-ASM inh: -2%; SW480 rerep: 25%; KB-V1 cytotox: 15µM*; Giardia kill: -5; KB-3-1 tox: inactive

What do the screens show for `CCn1c(=O)cc(SCC(=O)NCc2ccco2)c2ccccc21`?
MCF10A rerep: 3.7µM*; S-ASM inh: 0%; SW480 rerep: 21µM*; KB-V1 cytotox: inconclusive; Giardia kill: -22; KB-3-1 tox: 26µM*

What do the screens show for `Cc1ccc(NC(=O)c2sc3ncnc(N(C)C4CCCCC4)c3c2C)cc1`?
KB-V1 cytotox: inactive; KB-3-1 tox: inactive

How did CC1=CC(=O)C=C(C)C1=NOC(=O)/C=C\c1ccccc1 do in these assays?
MCF10A rerep: inconclusive; S-ASM inh: 2%; SW480 rerep: 5.8µM*; KB-V1 cytotox: inactive; Giardia kill: 16; KB-3-1 tox: inactive

Results for CC1(C)CC(=O)C2=C(C1)NC(Nc1nc3ccccc3o1)=NC2c1ccccc1Cl (configuration not stated) ?
KB-V1 cytotox: inactive; Giardia kill: 4; KB-3-1 tox: inactive

What do the screens show for `COc1cc(NC(=O)CSc2nnc3c4ccccc4n(C)c3n2)cc(OC)c1OC`?
Giardia kill: 16

What do the screens show for `O=C(C=Cc1ccccc1)c1c[nH]c2ccccc2c1=O`?
MCF10A rerep: 6.5µM*; S-ASM inh: 1%; SW480 rerep: 8.2µM*; KB-V1 cytotox: 7.3µM*; Giardia kill: 5; KB-3-1 tox: 5.2µM*

Results for COc1cc(OC)c(NC(=O)CCS(=O)(=O)c2ccc3c(c2)oc(=O)n3C)cc1Cl ?
KB-V1 cytotox: inactive; KB-3-1 tox: inconclusive

What do the screens show for `COc1cc(OC)c(OC)cc1CNC(=O)c1ccc(S(=O)(=O)N2CCCCC2)cc1`?
MCF10A rerep: 1%; S-ASM inh: 0%; SW480 rerep: 3%; KB-V1 cytotox: 7.3µM*; Giardia kill: -4; KB-3-1 tox: inactive
